{
  "source": "PubChem BioAssay AID504329",
  "about": "(Southern Research Specialized Biocontainment Screening …, 2011)",
  "note": "Where “and” joins values, the source holds several entries; their conditions need not be identical. Equal values may be shown once. Among all 340,000 compounds or so, about 1,000 (0.29%) were called active. A selection follows. Entries with a potency or affinity are not part of this list. Values without a mark were called inactive. No stated cut-off is given here; in the data, inconclusive means inhibition above about 27% without an active follow-up result; inactive means below that.",
  "data": [
    {"test": "NS1A inhibition, H1N1 influenza, cell based functional assay (AID 504329)", "conditions": "percent inhibition, at 12.5 µM, active compounds read high", "values": [
      {"compound": "O=C(O)C1C2C=CC(C2)C1C(=O)Nc1ccc(Cl)c(Cl)c1", "note": "(stereo not drawn)", "inhibition": "1.34%"},
      {"compound": "NC(=S)N/N=C/c1cccc(/C=N/NC(N)=S)c1", "inhibition": "-0.05%"},
      {"compound": "Oc1ccccc1C=NNC(=S)NN=Cc1ccccc1O", "inhibition": "16.5%"},
      {"compound": "NC(=S)N/N=C/c1ccccc1", "inhibition": "-0.87%"},
      {"compound": "COC(=O)c1cccc(/C=N/NC(N)=S)c1O", "inhibition": "-14.3%"},
      {"compound": "Cc1ccc(NC(=O)c2cc(S(=O)(=O)N3CCCC3)cn2C)cc1", "inhibition": "2.93%"},
      {"compound": "COc1cccc(S(=O)(=O)Nc2ccc(C(=O)N3CCN(C(=O)c4ccco4)CC3)cc2)c1", "inhibition": "5.1%"},
      {"compound": "COC(=O)C=CC(=NNc1ccccc1)c1ccccc1", "inhibition": "3.06%"},
      {"compound": "Cc1nn(Cc2ccc(Cl)cc2)c(C)c1NC(=O)CCCn1nc(C)c([N+](=O)[O-])c1C", "inhibition": "10.9%"},
      {"compound": "Oc1c(CN2CCN(c3ccccc3)CC2)cc(Br)c2cccnc12", "inhibition": "14.4%"},
      {"compound": "O=C(c1ccc(Cl)cc1)C1CCCN(Cc2cccc3cccnc23)C1", "note": "(stereo not drawn)", "inhibition": "-0.71%"},
      {"compound": "O=C(O)c1ccc2cccnc2c1O", "inhibition": "-0.15%"},
      {"compound": "Oc1c(Br)cc(Br)c2cccnc12", "inhibition": "-9.24%"},
      {"compound": "CC(C(=O)NC1CCCCCC1)N(c1ccccc1)S(C)(=O)=O", "note": "(stereo not drawn)", "inhibition": "7.2%"},
      {"compound": "CC1(C)Cc2cccc(Oc3ccc(S(=O)(=O)N4CCCC4)cn3)c2O1", "inhibition": "6.74%"},
      {"compound": "CC(C)(CNC(=O)C1CCCN1C(=O)c1cccs1)N1CCOCC1", "note": "(stereo not drawn)", "inhibition": "-1%"},
      {"compound": "O=C(c1cc(-c2ccc(Cl)cc2)n[nH]1)N1CCc2ccccc2C1", "inhibition": "-1.28%"},
      {"compound": "COc1ccccc1C(=O)NC(=O)COC(=O)c1cnc(C)cn1", "inhibition": "1.58%"},
      {"compound": "CCc1cccc(CC)c1NC(=S)NCCc1ccc(O)c(O)c1", "inhibition": "9.59%"},
      {"compound": "CCN1C(=C(C#N)C#N)C=Cc2ccccc21", "inhibition": "-6.42%"},
      {"compound": "CCN1/C(=C\\c2ccc3cc(C)ccc3[n+]2CC)Sc2cc(C)c(C)cc21", "inhibition": "25.6%"},
      {"compound": "CCN1/C(=C/c2ccc3cc(C)ccc3[n+]2CC)Sc2ccccc21", "inhibition": "21%"},
      {"compound": "CCN1/C(=C/c2ccc3ccccc3[n+]2CCCS(=O)(=O)[O-])C=Cc2cc(C)ccc21", "inhibition": "19.6%"},
      {"compound": "CCN1/C(=C/c2ccc3cc(C)ccc3[n+]2CC)Sc2ccc3sccc3c21", "inhibition": "-14%"},
      {"compound": "CCN1/C(=C/c2ccc3cc(C)ccc3[n+]2CC)Sc2cc(C)c(C)cc21", "inhibition": "28.7%"},
      {"compound": "CC(=O)N(C)C(c1ccc(N(C)C)cc1)c1nnnn1-c1c(C)cccc1C", "note": "(stereo not drawn)", "inhibition": "3.51%"},
      {"compound": "CCCC(=O)Nc1nnc(S(=O)(=O)N(CC(C)C)c2ccccc2)s1", "inhibition": "-2.29%"},
      {"compound": "CCN(CC)C(=O)[C@H]1C[C@H](CC(=O)NCCc2ccccn2)C(=O)N2CCc3c([nH]c4ccc(Cl)cc34)[C@]12C", "inhibition": "15.9%"},
      {"compound": "O=C(CCC1CCCN(c2ncccn2)C1)NCc1ccccc1F", "note": "(stereo not drawn)", "inhibition": "-9.11%"},
      {"compound": "O=C1OCc2cc(NC(=O)C34CC5CC(CC(C5)C3)C4)ccc21", "inhibition": "1.32%"},
      {"compound": "Nc1ccc2c(c1)C(=O)c1ccc(Cl)cc1-2", "inhibition": "-15.2%"},
      {"compound": "O=C(O)c1cccc2c1-c1ccc(Cl)cc1C2=O", "inhibition": "-19.9%"},
      {"compound": "C[C@@H]1Cc2c(O)c(O)cc(O)c2C(=O)O1", "inhibition": "3.88%"},
      {"compound": "CC1CC(=O)c2c(cc3c(-c4c(O)cc(O)c5c(O)c6c(cc45)OC(C)CC6=O)c(O)cc(O)c3c2O)O1", "note": "(stereo not drawn)", "inhibition": "24.8%"},
      {"compound": "O=C(CSc1nnc(-c2ccco2)n1CC1CCCO1)NC1CCCC1", "note": "(stereo not drawn)", "inhibition": "20.3%"},
      {"compound": "CCOc1ccc(N=Nc2ccc(O)c3ncccc23)cc1", "inhibition": "4%"},
      {"compound": "CCOc1ccc2[nH]c3ncccc3c(=O)c2c1", "inhibition": "3.05%"},
      {"compound": "O=C(Nc1cccc(O)c1)c1ccc([N+](=O)[O-])cc1Cl", "inhibition": "-2.66%"},
      {"compound": "O=C(Nc1ccc([N+](=O)[O-])cc1Cl)c1cc(Cl)ccc1O", "inhibition": "8.63%"},
      {"compound": "Cc1cccc(NS(=O)(=O)c2csc(C(N)=O)c2)c1", "inhibition": "14.1%"},
      {"compound": "Cc1cccc(OCCCC(=O)NNC(=O)c2ccc(F)cc2)c1", "inhibition": "-5.91%"},
      {"compound": "COc1ccc(N=Nc2ccc(N)nc2N)cc1", "inhibition": "20.4%"},
      {"compound": "COc1cc(N=Nc2ccc(C(=O)N(C)C)cc2)c(C)cc1N", "inhibition": "11.5%"},
      {"compound": "Cn1c(Cn2c(=O)sc3ccccc32)nnc1SCC(=O)NCCc1ccccc1", "inhibition": "1.01%"},
      {"compound": "CN(C)c1ccc(N=Nc2ccccc2C(=O)OCC(=O)N(C)C2CCCCC2)cc1", "inhibition": "10.8%"},
      {"compound": "CN(C)c1ccc(N=Nc2ccccc2C(=O)OCC(=O)N2CCCC2)cc1", "inhibition": "22.2%"},
      {"compound": "CN(C)c1ccc(N=Nc2ccccc2C(=O)OCC(=O)NCC2CCCCC2)cc1", "inhibition": "8.64%"},
      {"compound": "CN(C)c1ccc(N=Nc2ccccc2C(=O)OCC(=O)N2CCCCCC2)cc1", "inhibition": "28.4%"},
      {"compound": "CN(C)c1ccc(N=Nc2ccccc2C(=O)OCC(=O)Nc2ccccc2C(F)(F)F)cc1", "inhibition": "28.2%"},
      {"compound": "CC(=O)c1ccc(NC(=O)COC(=O)c2ccccc2N=Nc2ccc(N(C)C)cc2)cc1", "inhibition": "17.2%"},
      {"compound": "COC(=O)c1cc(C(=O)OCC(=O)NC2CCS(=O)(=O)C2)cc([N+](=O)[O-])c1", "note": "(stereo not drawn)", "inhibition": "6.69%"},
      {"compound": "O=C(CCC1CCCN(C(=O)c2ccoc2)C1)NCc1ccccc1F", "note": "(stereo not drawn)", "inhibition": "-1.5%"},
      {"compound": "COc1ccccc1NC(=O)Nc1nc(CC(=O)Nc2ccc(F)cc2)cs1", "inhibition": "-9.19%"},
      {"compound": "COc1ccccc1NC(=O)Nc1nc(CC(=O)Nc2ccc(OC)c(OC)c2)cs1", "inhibition": "-0.35%"},
      {"compound": "O=C(Cn1nnc(-c2ccccc2F)n1)Nc1ccc2c(c1)OCCO2", "inhibition": "-0.7%"},
      {"compound": "C[C@H](NC(=O)c1nc[nH]c1C(=O)N1CCc2ccccc2C1)c1ccccc1", "inhibition": "-11.5%"},
      {"compound": "O=C(COc1ccc(Cl)cc1)N/N=C/c1cccc2cccnc12", "inhibition": "2.4%"},
      {"compound": "COc1ccc(C(=O)N/N=C/c2ccc3cccc(O)c3n2)cc1", "inhibition": "-2.2%"},
      {"compound": "CCOc1ccccc1C=NNC(=O)c1cccc2ccccc12", "inhibition": "-22.3%"},
      {"compound": "O=C(N/N=C/c1cccc2cccnc12)c1ccccc1O", "inhibition": "0.6%"},
      {"compound": "CCOc1ccc(C(=O)Nc2cccc3cccnc23)cc1", "inhibition": "-4.15%"},
      {"compound": "COc1ccc(C(=O)N/N=C/c2cccnc2)cc1", "inhibition": "-5.94%"},
      {"compound": "CCN(CC)CCNC(=O)/C(=C/c1cn(C)c2ccccc12)NC(=O)c1ccc(OC)c(OC)c1", "inhibition": "-22.9%"},
      {"compound": "COC(=O)Cc1[nH]nc2c1C(c1cccc(OC)c1OC)C(C#N)=C(N)O2", "note": "(stereo not drawn)", "inhibition": "-3.61%"},
      {"compound": "CN(c1ccccc1)S(=O)(=O)CS(=O)(=O)N(C)c1ccccc1", "inhibition": "-0.79%"},
      {"compound": "COc1ccccc1CNC(=O)CCCn1nc(C)n2ccnc2c1=O", "inhibition": "-0.77%"},
      {"compound": "CCCOc1ccc(N2CC(C(=O)Nc3ccc(N4CCOCC4)cc3)CC2=O)cc1", "note": "(stereo not drawn)", "inhibition": "-0.783%"},
      {"compound": "CCCC(C)C(=O)Nc1cccc(NC(C)=O)c1", "note": "(stereo not drawn)", "inhibition": "-2.06%"},
      {"compound": "COc1ccccc1CNC(=O)COC(=O)c1cccc(-n2cnnn2)c1", "inhibition": "-6.66%"},
      {"compound": "Cc1ccc(NC(=O)C2CCCN2C(=O)OCc2ccccc2)c(O)c1", "note": "(stereo not drawn)", "inhibition": "0.49%"},
      {"compound": "COc1cc(/C=C2\\SC(c3ccc(C)cc3)=NC2=O)cc(OC)c1O", "inhibition": "17.9%"},
      {"compound": "COc1cc(/C=C2\\SC(N)=NC2=O)cc(Cl)c1O", "inhibition": "4.85%"},
      {"compound": "O=C(CCN1C(=O)c2ccccc2C1=O)NCc1ccccc1", "inhibition": "5.94%"},
      {"compound": "CCN(CC)c1ccc(NC(=O)Nc2ccc(C(C)=O)cc2)cc1", "inhibition": "7.64%"},
      {"compound": "CCN(CC)c1ccc(C(=S)NCc2ccccc2)cc1", "inhibition": "-0.32%"},
      {"compound": "CCN(CC)c1ccc(C(=O)O)cc1", "inhibition": "15.6%"},
      {"compound": "CCN(CC)c1ccccc1", "inhibition": "-3.57%"},
      {"compound": "CCN(CC)c1ccc(SS(=O)(=O)O)cc1", "inhibition": "-7.03% and 0.65%"},
      {"compound": "CCN(CC)c1ccc(/C=C2\\C(=O)c3ccc(C(=O)O)cc3C2=O)cc1", "inhibition": "20.7%"},
      {"compound": "COC(=O)C1=C(C)N(CCCC(=O)O)C(=O)NC1c1ccccc1OS(=O)(=O)c1ccc([N+](=O)[O-])cc1", "note": "(stereo not drawn)", "inhibition": "13.1%"},
      {"compound": "Cc1cc(C)cc(NC(=O)COC(=O)CCc2ccc(S(=O)(=O)N3CCOCC3)cc2)c1", "inhibition": "3.45%"},
      {"compound": "Cc1cccc2cc(C#N)c(SCC(=O)Nc3ccccc3N3CCOCC3)nc12", "inhibition": "-15.7%"},
      {"compound": "Cc1ccc([N+](=O)[O-])cc1S(=O)(=O)Nc1ccc(-c2ccc(N3CCOCC3)nn2)cc1", "inhibition": "-3.07%"},
      {"compound": "COCCCNC(=O)c1ccc2c3c(onc13)-c1ccccc1C2=O", "inhibition": "17.2%"},
      {"compound": "COC(CNC(=O)c1coc2nc3ccccc3nc12)OC", "inhibition": "17%"},
      {"compound": "CCOC(=O)N1CCN(C(=O)c2cn(CC)c3ccc(S(=O)(=O)N4CCC(C)CC4)cc3c2=O)CC1", "inhibition": "-9.88%"},
      {"compound": "CCc1ccc(NC(=S)N(Cc2ccccc2)Cc2ccccn2)cc1", "inhibition": "11.1%"},
      {"compound": "C/C(CC(=O)Nc1ccccn1)=N\\NC(=O)c1cnccn1", "inhibition": "-7.52%"},
      {"compound": "CCOc1ccc(C(=O)N/N=C(\\c2ccccc2)c2ccccn2)cc1", "inhibition": "-0.16%"},
      {"compound": "O=C(NN=C(c1ccccc1)c1ccccn1)c1ccccc1", "inhibition": "-14.3%"},
      {"compound": "O=C(CCc1nnc(COc2ccccc2)o1)NCCc1cccs1", "inhibition": "-7.18%"},
      {"compound": "FC(F)(F)c1ccc(Cl)c(-n2c(-c3cc(C4CC4)[nH]n3)n[nH]c2=S)c1", "inhibition": "8.02%"},
      {"compound": "CC(CC(=O)OCC(=O)NC1CCS(=O)(=O)C1)c1ccccc1", "note": "(stereo not drawn)", "inhibition": "4%"},
      {"compound": "CC(=O)N(Cc1cccs1)Cc1cc2ccc(C)c(C)c2nc1Cl", "inhibition": "-4.22%"},
      {"compound": "Cc1nc(Nc2nc3ccccc3o2)nc(C)c1C", "inhibition": "5%"},
      {"compound": "Cc1ccc2oc(Nc3nc(C)c(C)c(C)n3)nc2c1", "inhibition": "-16.7%"},
      {"compound": "Cc1ccc2oc(Nc3nc(C)cc(C)n3)nc2c1", "inhibition": "-7.76%"},
      {"compound": "Cc1cc(C)nc(Nc2nc3ccccc3o2)n1", "inhibition": "-16.8%"}
    ]}
  ]
}
